Assay results as given in PubChem BioAssay (Tox21).
Values joined by “and” are separate entries in the source; they are usually repeats but may differ in a detail not shown here. Identical values can stand only once. Inconclusive results are not listed. A call without a number means that no potency is given here. Some compounds were tested as several samples or in several runs, with calls that do not always agree. Active and inactive are the calls of the source. Unless noted, calls follow the shape of the full dose curve.

Assays:
[1] = Nuclear factor erythroid 2-related factor 2/antioxidant responsive element (Nrf2/ARE) small molecule agonists: qHTS cell viability counter screen in human keratinocytes (AID 1919968; active = well fitted curve in the direction sought with a large enough effect in the repeat runs; an effect the other way counts as inactive or inconclusive; also: nearly all actives have a fitted effect of over 55% in size; also: potency is read from the fitted curve at half-maximal effect)
Procedure, shortened: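 Seed 1,500 KeratinoSens cells per well, then incubate 5 h at 37 C/5% CO2. Add compounds in DMSO and incubate 23 h. Add CellTiter-Fluor, wait 1 h and read fluorescence.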

[2] = Nuclear factor erythroid 2-related factor 2/antioxidant responsive element (Nrf2/ARE) small molecule agonists: luciferase reporter gene qHTS assay in human keratinocytes (AID 1919969); also: nearly all actives have a fitted effect of over 35% in size; also: potency is read from the fitted curve at half-maximal effect
[3] = target: Gonadotropin-releasing hormone receptor (Homo sapiens) (UniProt P30968); assay: Human gonadotropin-releasing hormone receptor (GnRHR) small molecule agonists, calcium flux assay in GnRHR-HEK293 cells (AID 1920063); also: nearly all actives have a fitted effect of over 35% in size
Gonadotropin-releasing hormone receptor (Homo sapiens), sequence (P30968 whole entry, looked up): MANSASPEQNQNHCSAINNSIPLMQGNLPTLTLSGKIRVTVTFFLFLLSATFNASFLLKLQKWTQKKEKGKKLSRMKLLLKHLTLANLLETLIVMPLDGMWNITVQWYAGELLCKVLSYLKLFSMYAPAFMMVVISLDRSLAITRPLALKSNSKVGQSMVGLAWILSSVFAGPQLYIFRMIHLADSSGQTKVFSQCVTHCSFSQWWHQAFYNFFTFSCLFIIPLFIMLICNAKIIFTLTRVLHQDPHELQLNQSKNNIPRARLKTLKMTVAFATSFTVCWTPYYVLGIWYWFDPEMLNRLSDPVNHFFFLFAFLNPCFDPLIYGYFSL
Procedure, shortened: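 Cells: HEK293 stably expressing human GnRHR. Steps: overnight (18 h) culture, 1 h calcium dye loading at 37 C, compound addition, kinetic fluorescence read at 480/540 nm. Each compound tested at 15 concentrations in triplicate.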

[4] = target: KiSS-1 receptor (Homo sapiens) (UniProt Q969F8); assay: Human kisspeptin (KISS1R) small molecule agonists, calcium flux assay in KISS1R-HEK293 cells (AID 1920064; active = well fitted curve in the direction sought with a large enough effect in the repeat runs; an effect the other way counts as inactive or inconclusive)
KiSS-1 receptor (Homo sapiens), sequence (Q969F8 whole entry, looked up): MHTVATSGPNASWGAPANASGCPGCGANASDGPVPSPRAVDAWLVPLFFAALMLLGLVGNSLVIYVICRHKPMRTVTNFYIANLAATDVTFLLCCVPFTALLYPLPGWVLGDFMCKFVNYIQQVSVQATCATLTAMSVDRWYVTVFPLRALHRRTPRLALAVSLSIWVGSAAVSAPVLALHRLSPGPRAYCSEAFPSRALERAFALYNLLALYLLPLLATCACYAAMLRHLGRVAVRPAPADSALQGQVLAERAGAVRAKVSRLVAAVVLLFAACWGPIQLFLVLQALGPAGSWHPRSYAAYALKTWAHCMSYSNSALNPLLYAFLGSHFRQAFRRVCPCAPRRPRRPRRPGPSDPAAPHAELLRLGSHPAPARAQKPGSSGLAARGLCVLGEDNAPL
Procedure, shortened: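 Cells plated and incubated 18 h; dye added, 1 h at 37 C; compounds in DMSO pinned in; signal read at 480/540 nm every second for 3 min. Each compound tested at 15 concentrations in triplicate.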

[5] = G protein-coupled receptor (GPCR) small molecule agonists, calcium flux assay: HEK293 wild type cell line counter screen (AID 1920065)
Procedure, shortened: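 Counter-screen of the Tox21 10K library for non-specific calcium release: dye-loaded cells received compounds in DMSO and were monitored by kinetic fluorescence (480/540 nm, 3 min). Fifteen concentrations, run in triplicate.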

[6] = p53 small molecule agonists, cell-based qHTS assay with human liver microsomes (AID 1963577);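 also: p53 response element beta-lactamase reporter cells with liver microsomes plus NADPH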
Procedure, shortened: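 HLM-supplemented p53RE-bla reporter assay: 16 h compound exposure at 37 C, microsomes and NADPH each 0.5 mg/mL final, read by fluorescence intensity.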

[7] = p53 small molecule agonists, cell-based qHTS assay with rat liver microsomes (AID 1963578)
Procedure, shortened: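 Quantitative HTS of the Tox21 10K library: p53RE-bla cells, rat liver microsomes plus NADPH at 0.5 mg/mL final each, 16 h at 37 C, beta-lactamase fluorescence detection.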

[8] = p53 small molecule agonists, cell-based qHTS assay with human liver microsomes: qHTS cell viability counter screen (AID 1963579); also: nearly all actives have a fitted effect of over 45% in size
Procedure, shortened: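 Viability of p53RE-bla cells is measured as CellTiter-Glo luminescence following a 16 h, 37 C incubation with compound, liver microsomes from human donors and NADPH.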

[9] = p53 small molecule agonists, cell-based qHTS assay with rat liver microsomes: qHTS cell viability counter screen (AID 1963580); also: nearly all actives have a fitted effect of over 45% in size
Procedure, shortened: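 In HCT-116 cells carrying a p53 response element-bla reporter, compounds were metabolically activated in situ by rat liver microsomes with NADPH over 16 h. Cell ATP content then served as the cytotoxicity measure.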

[10] = p53 small molecule agonists, cell-based qHTS assay: qHTS cell viability counter screen (AID 1963581); also: nearly all actives have a fitted effect of over 45% in size; also: potency is read from the fitted curve at half-maximal effect
Procedure, shortened: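 Cells: HCT-116 with p53 response element-driven beta-lactamase. Treatment: 16 h, 37 C, compounds in DMSO. Read: CellTiter-Glo luminescence after 30 min RT.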

[11] = p53 small molecule agonists, cell-based qHTS assay (AID 1963582; active = well fitted activation curve with a large enough effect in the signal ratio in the repeat runs, not every such curve was filed as active; the % refers to the signal ratio)
Procedure, shortened: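 Quantitative HTS in p53RE-bla cells: after a 5 h settling period, compounds delivered in DMSO were left on cells for 16 h at 37 C, and reporter induction was measured as fluorescence following 2 h substrate loading.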

[12] = cAMP Responsive Elements (CRE) small molecule antagonists, cell-based qHTS assay (AID 1963591; active = well fitted inhibition curve with a large enough effect in the signal ratio in the repeat runs, not every such curve was filed as active; the % refers to the signal ratio)
Procedure, shortened: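 Antagonist mode: test compounds are co-incubated with the adenylyl cyclase activator NKH477 (0.25 uM final) on CRE-bla HEK293T cells for 3 h at 37 °C, followed by LiveBLAzer substrate loading.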

[13] = target: Beta-2 adrenergic receptor (Homo sapiens) (UniProt P07550); assay: Adrenergic beta2 receptor (ADRB2) small molecule antagonists, cell-based qHTS assay (AID 1963592); also: series mostly up to about 92 µM; nearly all actives have a fitted effect of over 50% in size
Beta-2 adrenergic receptor (Homo sapiens), sequence (P07550 whole entry, looked up): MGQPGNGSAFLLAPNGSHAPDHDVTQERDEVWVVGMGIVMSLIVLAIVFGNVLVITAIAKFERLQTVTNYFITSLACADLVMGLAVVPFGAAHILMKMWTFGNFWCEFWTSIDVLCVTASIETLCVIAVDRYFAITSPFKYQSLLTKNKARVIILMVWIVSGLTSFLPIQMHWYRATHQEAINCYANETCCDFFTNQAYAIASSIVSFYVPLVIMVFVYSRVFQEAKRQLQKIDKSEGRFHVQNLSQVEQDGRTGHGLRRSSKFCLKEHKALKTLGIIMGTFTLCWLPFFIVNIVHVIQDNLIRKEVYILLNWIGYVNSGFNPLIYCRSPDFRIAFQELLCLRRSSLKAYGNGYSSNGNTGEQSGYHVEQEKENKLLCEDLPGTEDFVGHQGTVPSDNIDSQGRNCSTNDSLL
Procedure, shortened: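 Cells (CHO, stable ADRB2 overexpression) incubated 18-20hr at 37C; compounds added from DMSO; agonist mix (1nM isoproterenol, 100uM IBMX, 25uM Ro-20-1724) added; 0.5hr RT; d2-cAMP and anti-cAMP-cryptate added; 1hr RT; 665/615 nm read.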

[14] = target: D(2) dopamine receptor (Homo sapiens) (UniProt P14416); assay: Dopamine D2 receptor (DRD2) small molecule agonists, cell-based qHTS assay (AID 1963594); also: nearly all actives have a fitted effect of over 35% in size
D(2) dopamine receptor (Homo sapiens), sequence (P14416 whole entry, looked up): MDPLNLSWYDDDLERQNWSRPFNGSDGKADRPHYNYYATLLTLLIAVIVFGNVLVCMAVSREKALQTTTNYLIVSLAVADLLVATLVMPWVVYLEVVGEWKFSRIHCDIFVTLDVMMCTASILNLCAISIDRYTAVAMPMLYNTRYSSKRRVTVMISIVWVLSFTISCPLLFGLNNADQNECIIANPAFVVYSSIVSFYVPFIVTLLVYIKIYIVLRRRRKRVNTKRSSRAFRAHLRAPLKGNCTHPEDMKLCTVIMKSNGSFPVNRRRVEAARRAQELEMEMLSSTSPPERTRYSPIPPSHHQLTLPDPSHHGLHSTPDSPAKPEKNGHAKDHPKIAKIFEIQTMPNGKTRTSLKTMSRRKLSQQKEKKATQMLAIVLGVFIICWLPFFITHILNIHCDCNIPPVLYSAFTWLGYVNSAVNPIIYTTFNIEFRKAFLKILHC
Procedure, shortened: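 HEK293 cells stably expressing DRD2 were cultured 24 h at 37 C, then given Ro20-1724 (0.1 mM final) and compounds for 10 min at room temperature. NKH477 (200nM) was then added for 30 min. cAMP was read by HTRF.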

[15] = cAMP Responsive Elements (CRE) small molecule agonists, cell-based qHTS assay (AID 1963590)
Procedure, shortened: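 Agonist mode qHTS in CRE-bla HEK 293T cells: compounds dosed from DMSO for 3 h at 37 C/5% CO2, followed by LiveBLAzer B/G FRET substrate for 2 h at room temperature.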

[16] = target: D(2) dopamine receptor (Homo sapiens) (UniProt P14416); assay: Dopamine D2 receptor (DRD2) small molecule antagonists, cell-based qHTS assay (AID 1963595; active = well fitted inhibition curve with a large enough effect in the signal ratio in the repeat runs, with a control signal flat; the % refers to the signal ratio)
Procedure, shortened: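 HTRF cAMP read-out at 665 and 620 nm emission (340 nm excitation). Antagonist mode: compounds were tested against 12 nM quinpirole in DRD2-HEK293 cells, with 200 nM NKH477 raising cAMP and 0.1 mM Ro20-1724 blocking its breakdown.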

[17] = target: 5-hydroxytryptamine receptor 2A (Homo sapiens) (UniProt P28223); assay: 5-hydroxytryptamine receptor 2A (HTR2A) small molecule agonists, cell-based qHTS assay (AID 1963587); also: nearly all actives have a fitted effect of over 30% in size
5-hydroxytryptamine receptor 2A (Homo sapiens), sequence (P28223 whole entry, looked up): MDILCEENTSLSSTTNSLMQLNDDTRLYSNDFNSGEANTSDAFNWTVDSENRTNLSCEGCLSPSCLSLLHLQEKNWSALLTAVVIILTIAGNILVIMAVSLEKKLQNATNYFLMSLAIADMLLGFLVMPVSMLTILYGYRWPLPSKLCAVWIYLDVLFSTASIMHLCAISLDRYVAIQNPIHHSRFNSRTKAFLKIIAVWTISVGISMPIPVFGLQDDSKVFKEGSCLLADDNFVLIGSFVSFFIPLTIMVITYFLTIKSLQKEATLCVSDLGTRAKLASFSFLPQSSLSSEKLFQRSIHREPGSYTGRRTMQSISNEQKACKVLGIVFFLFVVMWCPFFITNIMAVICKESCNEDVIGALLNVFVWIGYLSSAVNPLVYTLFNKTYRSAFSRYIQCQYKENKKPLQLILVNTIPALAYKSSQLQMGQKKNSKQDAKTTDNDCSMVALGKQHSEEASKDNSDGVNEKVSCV
Procedure, shortened: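 HTR2A-CHO cells, plated 18 h at 37 C/5% CO2, dye-loaded 1 h at 37 C; compounds in DMSO added by pin tool (agonist mode). Intracellular calcium flux read as kinetic fluorescence on FDSS over 2 min at 1 s intervals.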

[18] = target: Muscarinic acetylcholine receptor M1 (Homo sapiens) (UniProt P11229); assay: Cholinergic receptor muscarinic 1 (CHRM1) small molecule antagonists, cell-based qHTS assay (AID 1963588); also: nearly all actives have a fitted effect of over 40% in size
Muscarinic acetylcholine receptor M1 (Homo sapiens), sequence (P11229 whole entry, looked up): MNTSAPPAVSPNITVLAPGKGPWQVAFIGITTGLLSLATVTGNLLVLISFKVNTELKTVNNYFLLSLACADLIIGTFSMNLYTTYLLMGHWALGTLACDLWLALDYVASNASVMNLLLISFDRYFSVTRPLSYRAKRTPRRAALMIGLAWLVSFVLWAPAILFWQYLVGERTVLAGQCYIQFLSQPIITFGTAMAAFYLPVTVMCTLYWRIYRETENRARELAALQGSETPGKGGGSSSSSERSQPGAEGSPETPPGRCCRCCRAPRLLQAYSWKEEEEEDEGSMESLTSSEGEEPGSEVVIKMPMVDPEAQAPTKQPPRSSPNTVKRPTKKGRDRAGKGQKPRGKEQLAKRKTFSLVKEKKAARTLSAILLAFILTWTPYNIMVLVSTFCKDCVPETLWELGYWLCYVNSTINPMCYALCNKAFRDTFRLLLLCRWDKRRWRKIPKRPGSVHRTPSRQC
Procedure, shortened: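 CHRM1-CHO calcium-flux assay, antagonist mode. Cells were seeded 18 h, dye-loaded 1 h at 37 C and given compound for 5 min at RT, then acetylcholine was added at 50nM. FDSS fluorescence was read 3 min; 15 concentrations, three runs.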

[19] = target: Muscarinic acetylcholine receptor M1 (Homo sapiens) (UniProt P11229); assay: Cholinergic receptor muscarinic 1 (CHRM1) small molecule agonists, cell-based qHTS assay (AID 1963589); also: nearly all actives have a fitted effect of over 35% in size
Procedure, shortened: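 Agonist-mode qHTS in CHO cells stably carrying human muscarinic M1. Intracellular calcium is tracked by fluorescence every second after compound transfer; each compound runs at 15 concentrations in three independent runs.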

[20] = target: 5-hydroxytryptamine receptor 2A (Homo sapiens) (UniProt P28223); assay: 5-hydroxytryptamine receptor 2A (HTR2A) small molecule antagonists, cell-based qHTS assay (AID 1963586); also: nearly all actives have a fitted effect of over 45% in size
Procedure, shortened: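 Antagonist-mode intracellular calcium assay: DOI (4 nM) added after 5 min compound pre-incubation at room temperature to dye-loaded HTR2A-CHO cells. Fluorescence followed for 3 min, sampled every second.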

| Compound | Potency [1] | Potency [2] | Potency [3] | Potency [4] | Potency [5] | Potency [6] | Potency [7] | Potency [8] | Potency [9] | Potency [10] | Potency [11] | Potency [12] | Potency [13] | Potency [14] | Potency [15] | Potency [16] | Potency [17] | Potency [18] | Potency [19] | Potency [20] |
| --- | --- | --- | --- | --- | --- | --- | --- | --- | --- | --- | --- | --- | --- | --- | --- | --- | --- | --- | --- | --- |
| Clc1ccc(C(c2ccccc2Cl)C(Cl)Cl)cc1 (centres undefined) | 61.1 µM (active) | inactive | inactive | inactive | inactive | inactive | inactive | inactive | inactive | 40.8 µM (active) | inactive | inactive | inactive | inactive |  |  |  |  |  |  |
| CC(C)Oc1ccc2c(=O)c(-c3ccccc3)coc2c1 | inactive | 376 nM (active) and 266 nM (active) | inactive | inactive | inactive | inactive | inactive | inactive | inactive | inactive | inactive | inactive | inactive | inactive | inactive | inactive |  |  |  |  |
| CC(C)=CCC[C@H](C)CC=O | inactive | inactive | inactive | inactive | inactive | inactive | inactive | inactive | inactive | inactive | inactive | inactive | inactive | inactive | inactive | inactive |  |  |  |  |
| CC(CCC(=O)O)C(=O)O (centres undefined) | inactive | inactive | inactive | inactive | inactive | inactive | inactive | inactive | inactive | inactive | inactive | inactive | inactive | inactive | inactive | inactive | inactive | inactive | inactive |  |
| COC(=O)C1=C(C)NC(C)=C(C(=O)OCC(C)C)C1c1ccccc1[N+](=O)[O-] (centres undefined) | inactive | 24.3 µM (active) and inactive | inactive | inactive | inactive | inactive | inactive | inactive | inactive | inactive | inactive | inactive | inactive | inactive |  |  |  |  |  |  |
| CC1=C(O)C(=O)C(C)O1 (centres undefined) | inactive | inactive | inactive | inactive | inactive | inactive | inactive | inactive | inactive | inactive | inactive | inactive | inactive | inactive | inactive | inactive | inactive | inactive |  |  |
| CCOCCOCCOCCO | inactive | inactive | inactive | inactive | inactive | inactive | inactive | inactive | inactive | inactive |  | inactive | inactive | inactive | inactive |  | inactive | inactive | inactive | inactive |
| Cc1occc1S | inactive | 68.6 µM (active) | inactive | inactive | inactive | inactive | inactive | inactive | inactive | inactive | inactive | inactive | inactive | inactive | inactive | inactive | inactive | inactive | inactive |  |
